± gives the standard deviation.
Legend:
Conditions in all cases: modulator concentration 10 µM
[1] = system: RAW-Dual (murine macrophage reporter line); experiment: NF-kB reporter (SEAP) activity fold change vs agonist alone; higher = enhanced NF-kB activity
How it was run: (§1)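 RAW-Dual murine macrophage reporter cells were plated at 50 000 per well in 384-well plates, pin-transferred compound to 10 μM final, and pre-incubated for 1 hour at 37 °C before a PRR agonist was added and the cells incubated overnight. NF-κB activity was read from supernatant SEAP with QUANTI-Blue at 620 nm absorbance, and IRF activity from Lucia luciferase with QUANTI-Luc by luminescence. Each signal was expressed as fold change by dividing by the mean agonist-only control on the same plate. Two replicate plates were averaged, with errors obtained by propagation.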

[2] = system: RAW-Dual (murine macrophage reporter line); experiment: IRF reporter (Lucia luciferase) activity fold change vs agonist alone; higher = enhanced IRF activity
How it was run: as §1

[3] = system: RAW-Dual (murine macrophage reporter line); experiment: viability score (confluency relative to resting cells, overnight) (fraction); higher = more viable, active = viable (0.7 or more)
How it was run: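 In 384-well plates, RAW-Dual macrophages received compound at a final 10 μM overnight. Two confluency masks were then made with IncuCyte software from IncuCyte images of all imaged wells. The viability score is defined as confluency relative to resting cells. Passing the cutoff required both masks to lie above 70% of resting cells.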

[4] = agonist: CpG ODN 1826 0.5 ug/mL

| SMILES | NF-kB reporter [1, 4] | NF-kB reporter ([1]; agonist: LPS 0.1 ug/mL) | NF-kB reporter ([1]; agonist: MPLA […]) | IRF reporter ([2]; agonist: 3'3'-cGAMP 10 ug/mL) | IRF reporter ([2]; agonist: LPS 0.1 ug/mL) | IRF reporter ([2]; agonist: MPLA […]) | viability score [3] |
| --- | --- | --- | --- | --- | --- | --- | --- |
| CCC(=O)Nc1ccc(N2CCOCC2)c(Cl)c1 | 1.11 ± 0.12 | 0.945 ± 0.087 | 1.03 ± 0.052 | 0.838 ± 0.095 | 0.982 ± 0.054 | 1.01 ± 0.11 | 0.996 (active) |
| COC12C(COC(N)=O)C3=C(C(=O)C(C)=C(N)C3=O)N1CC1NC12 (stereo unspecified) | 1.35 ± 0.12 | 0.967 ± 0.083 | 1.18 ± 0.13 | 1.09 ± 0.075 | 1.32 ± 0.18 | 1.41 ± 0.28 | 0.969 (active) |
| CCN(CC)CCNC(=O)c1c(C)[nH]c(/C=C2\C(=O)Nc3ccc(F)cc32)c1C.O=C(O)C[C@H](O)C(=O)O | 0.186 ± 0.011 | 0.791 ± 0.11 | 0.636 ± 0.061 | 0.0261 ± 0.0039 | 0.048 ± 0.0053 | 0.0544 ± 0.016 | 0.117 (inactive) |
| CC(C)Oc1ccc(C(=O)N2CCC(c3ccccc3)S(=O)(=O)CC2)cc1 (stereo unspecified) | 0.906 ± 0.061 | 1.07 ± 0.098 | 0.876 ± 0.049 | 0.928 ± 0.049 | 1.13 ± 0.069 | 1.09 ± 0.092 | 0.992 (active) |
| Cc1cccc(NC(=O)Cc2c(C)nc(SCc3ccccc3F)[nH]c2=O)c1C | 0.996 ± 0.059 | 1.13 ± 0.088 | 1.03 ± 0.081 | 0.938 ± 0.043 | 0.97 ± 0.081 | 0.937 ± 0.21 | 0.997 (active) |
| Cc1c(C(=O)NN2CCCCC2)nn(-c2ccc(Cl)cc2Cl)c1-c1ccc(Cl)cc1 | 0.799 ± 0.037 | 1.25 ± 0.11 | 0.981 ± 0.075 | 0.282 ± 0.015 | 0.618 ± 0.13 | 0.752 ± 0.17 | 1 (active) |
| Brc1ccc(Cn2c(CN3CCCC3)nc3ccccc32)cc1 | 0.679 ± 0.17 | 1.05 ± 0.092 | 1.07 ± 0.08 | 0.775 ± 0.029 | 1.12 ± 0.18 | 1.16 ± 0.22 | 0.957 (active) |
| COc1ccc(CCC(=O)NCc2nc(N(C)C)nc(N3CCCCC3)n2)cc1 | 0.8 ± 0.074 | 1.11 ± 0.11 | 0.881 ± 0.033 | 0.801 ± 0.029 | 1.01 ± 0.078 | 0.661 ± 0.12 | 1 (active) |
| CCN1C(=O)C(=Cc2cc(Br)ccc2OCCOc2ccccc2Cl)SC1=S | 0.714 ± 0.064 | 0.899 ± 0.11 | 1.1 ± 0.096 | 0.982 ± 0.057 | 1.14 ± 0.086 | 1.18 ± 0.12 | 1.02 (active) |
| FC(F)(F)c1ccc(CN2CCCC(c3nc4ccccc4[nH]3)C2)cc1 (stereo unspecified) | 0.701 ± 0.27 | 0.876 ± 0.21 | 0.555 ± 0.2 | 0.693 ± 0.32 | 0.829 ± 0.19 | 0.967 ± 0.23 | 0.903 (active) |
| COc1cc(NC(=O)COc2ccc(C(C)C)c(C)c2)c(OC)cc1Cl | 0.818 ± 0.038 | 1.04 ± 0.1 | 1.71 ± 0.75 | 1.01 ± 0.047 | 1.25 ± 0.19 | 1.28 ± 0.39 | 0.96 (active) |
| COc1ccc(CCNc2cc(C)nc3cc(-c4ccc(OC)c(OC)c4)nn23)cc1OC | 1.18 ± 0.067 | 1.13 ± 0.086 | 1.27 ± 0.035 | 0.733 ± 0.026 | 0.978 ± 0.073 | 1.13 ± 0.11 | 1 (active) |
| COC(=O)[C@]12CCC(C)(C)C[C@H]1[C@H]1C(=O)C=C3[C@@]4(C)C=C(C#N)C(=O)C(C)(C)[C@@H]4CC[C@@]3(C)[C@]1(C)CC2 | 0.0752 ± 0.0037 | 0.294 ± 0.025 | 0.937 ± 0.086 | 0.0972 ± 0.012 | 0.571 ± 0.071 | 0.585 ± 0.14 | 0.246 (inactive) |
| CCCOc1cccc(C(=O)Nc2scc(-c3ccccc3Cl)c2C(=O)OC)c1 | 0.817 ± 0.1 | 0.827 ± 0.039 | 1.05 ± 0.092 | 1.03 ± 0.059 | 1.54 ± 0.09 | 1.69 ± 0.2 | 1 (active) |
| Cc1nnc(NC(=O)c2ccccc2C(=O)O)s1 | 0.982 ± 0.13 | 0.969 ± 0.063 | 0.983 ± 0.051 | 1.11 ± 0.28 | 1.01 ± 0.055 | 1.04 ± 0.085 | 0.998 (active) |
| CCC1OC(=O)C(C)C(OC2CC(C)(OC)C(O)C(C)O2)C(C)C(OC2OC(C)CC(N(C)C)C2O)C(C)(O)CC(C)CN(C)C(C)C(O)C1(C)O (stereo unspecified) | 0.593 ± 0.046 | 1.1 ± 0.07 | 1.19 ± 0.029 | 0.727 ± 0.058 | 0.948 ± 0.11 | 0.952 ± 0.088 | 0.998 (active) |
| COc1ccc(Nc2nc(N3CCCC(C)C3)nc3[nH]ncc23)cc1 (stereo unspecified) | 0.608 ± 0.03 | 0.617 ± 0.051 | 0.768 ± 0.048 | 0.623 ± 0.045 | 0.905 ± 0.21 | 1.32 ± 0.46 | 0.264 (inactive) |
| Cc1ccc(CN2CCN(N=Cc3c4ccccc4cc4ccccc34)CC2)cc1 | 0.75 ± 0.071 | 0.881 ± 0.044 | 1.12 ± 0.1 | 0.855 ± 0.048 | 1.37 ± 0.08 | 1.25 ± 0.13 | 0.998 (active) |
| O=C(CCC(=O)Nc1ccccc1)NN=Cc1ccc(Cl)cc1 | 1.01 ± 0.06 | 0.993 ± 0.062 | 1 ± 0.08 | 0.98 ± 0.036 | 1.48 ± 0.2 | 1.22 ± 0.13 | 1 (active) |
| CCOC(=O)C1=C(C)N(c2ccc(OC)cc2)C(=O)C1=Cc1ccc(C(=O)O)cc1 | 0.751 ± 0.13 | 1.12 ± 0.087 | 0.984 ± 0.076 | 0.642 ± 0.022 | 1.32 ± 0.16 | 1.39 ± 0.15 | 0.997 (active) |
| Cc1ccc(-c2cc(C(F)(F)F)n3nc(C(=O)NCCCN4CCOCC4)cc3n2)cc1 | 0.995 ± 0.083 | 1.06 ± 0.098 | 0.983 ± 0.082 | 0.968 ± 0.024 | 1.31 ± 0.22 | 1.13 ± 0.22 | 1.01 (active) |
| O=C(Cc1ccccc1)NC(NC(=S)Nc1ccc(O)cc1)C(Cl)(Cl)Cl (stereo unspecified) | 0.88 ± 0.075 | 0.818 ± 0.098 | 1.06 ± 0.1 | 0.935 ± 0.032 | 1.29 ± 0.24 | 1.57 ± 0.33 | 1.02 (active) |
| O=C(CSC1CC(=O)N(c2ccc(C(=O)O)cc2)C1=O)Nc1ccc(Cl)cc1 (stereo unspecified) | 0.921 ± 0.11 | 0.931 ± 0.16 | 1.05 ± 0.046 | 0.396 ± 0.085 | 0.99 ± 0.045 | 0.982 ± 0.12 | 1 (active) |
